39 molecules from PubChem BioAssay (EPA / NIEHS) can be followed below.

Some compounds were tested as several samples or in several runs, with calls that do not always agree. Active and inactive are the calls of the source. The calls were made as follows: active = hit-call score of the fitted dose curve at least 0.9, where 1 is the maximum; inactive = score below 0.9.

This assay in a line: ATG_SREBP_CIS: Attagene CIS-FACTORIAL HepG2 Assay for human Sterol Regulatory Element Binding (SREBP) (AID 2282962). As to conditions: HepG2 Attagene cis-factorial SREBP reporter, mRNA; actives raise or lower the signal. How it is done:
ATG_CIS is a cell-based, multiplexed-readout assay that uses HepG2, a human liver cell line, with measurements taken at 24 hours after chemical dosing in a 24-well plate.ATG_SREBP_CIS is one of 52 assay component(s) measured or calculated from the ATG_CIS assay. It is designed to make measurements of mRNA induction, a form of inducible reporter, as detected with fluorescence intensity signals by Reverse transcription polymerase chain reaction (RT-PCR) and Capillary electrophoresis technology.Data from the assay component ATG_SREBP_CIS was analyzed into 1 assay endpoint. This assay endpoint, ATG_SREBP_CIS, was analyzed with bidirectional fitting relative to DMSO as the negative control and baseline of activity. Using a type of inducible reporter, measures of mRNA for gain or loss-of-signal activity can be used to understand the reporter gene at the transcription factor-level as they relate to the gene SREBF1. Furthermore, this assay endpoint can be referred to as a primary readout, because this assay has produced multiple assay endpoints where this one serves a reporter gene function. To generalize the intended target to other relatable targets, this assay endpoint is annotated to the dna binding intended target family, where the subfamily is basic helix-loop-helix leucine zipper.
Human liver HepG2 cells are transiently transfected with multiple reporter transcription units (MRTUs) in 6-well plates using FuGene 6 reagent (Roche; 3 ml FuGene/1 mg DNA). The MRTU constructs are regulated by a cis-regulating element (promoter). […] A major difference between the CIS and TRANS system is that in CIS activities of endogenous TFs are measured, whereas the TRANS assay evaluates changes in activities of exogenous, chimeric NR-Gal4 proteins. […] At the end of 24 hour incubation, total RNA was isolated using TriZol reagent (Invitrogen). The isolated RNA is then reverse-transcribed using oligo(dT) primer and Mo-MLV reverse transcriptase (Invitrogen) with DNAse I (Ambion) treatment for 30 min. The one-tenth of the produced cDNA was amplified by PCR using Taq DNA polymerase (Invitrogen) and two reporter sequence-specific primers. The PCR products were fluorescently labeled by primer extension with 6-arboxyfluorescein (6-FAM) 5'-labeled reporter sequence-specific primer (2 min at 95 C, 20 s at 68 C and 10 min at 72 C) and these products were digested with 5U of HpaI (New England Biolabs) for 2h at 37 C. The fragments were purified using Qiaquick PCR columns (Qiagen), analyzed on an ABI 3130xL genetic analyzer (Applied Biosystems) with peak positions identified by using a set of X-rhodamine (ROX)-labeled MapMarker1000 molecular weight standards (BioVentures). The raw capillary electrophoresis data was processed using Attagraph software (Attagene).
Consider `CCO[Si](C)(C)OCC`, for which the molecule was called inactive.
On the same count and under the same terms, the entry for `Cc1ccc2ccc3ccc(C)cc3c2c1` is “inactive”; for `CC(C)(C)c1ccc(CCC=O)cc1` it is “inactive”.
As usually defined, the AC50 is the concentration giving half of the maximal activity seen. Take `CCCCCCOC(=O)c1ccc(O)cc1`: the AC50 was 33.4 µM (active).
As to `CCCCCCCCC1CCC(=O)O1` (stereo not given), the outcome was inactive.
Regarding `CCN(CC)CC`, the outcome was inactive.
Same read-out and setting: the entry for `CCCCC=O` is “inactive”; for `CCO[Si](CCC1CCC2OC2C1)(OCC)OCC` (stereo not given) it is “inactive”; for `O=S(=O)(O)c1ccc2cc(O)ccc2c1` it is “inactive”.
In the case of `COc1cc([N+](=O)[O-])ccc1N`, the result was inactive.
`CC1=CC(=O)c2ccccc2C1=O`: the outcome was inactive.
On the same count and under the same terms, the same measure for `CN(CCO)S(=O)(=O)C(F)(F)C(F)(F)C(F)(F)C(F)(F)C(F)(F)C(F)(F)C(F)(F)C(F)(F)F`: “inactive”.
As to `Cn1sccc1=O`, the half-maximal activity concentration (AC50) was 161 µM (active).
Regarding `CCOC(=O)CN[C@@H](C(=O)N1CC[C@H]1C(=O)NCc1ccc(/C(N)=N/O)cc1)C1CCCCC1`, the outcome was inactive.
Still for that read-out and setting: the same measure for `O=CC(F)(F)C(F)(F)C(F)(F)F`: “inactive”; for `O=C1Cc2ccccc2N1c1c(Cl)cccc1Cl`: “inactive”.
`Cc1cc(C(=C2C=CC(=Nc3ccc(S(=O)(=O)O)cc3)C=C2)c2ccc(Nc3ccc(S(=O)(=O)O)cc3)cc2)cc(S(=O)(=O)O)c1N`: the call was inactive.
On the same count and under the same terms, the entry for `O=C(F)C(F)(F)C(F)(F)C(F)(F)C(=O)F` is “inactive”.
On to `CS(=O)(=O)c1ccc([C@@H](CC2CCCC2)C(=O)Nc2cnccn2)cc1Cl`, for which the concentration at half-maximal activity (AC50) was 136 µM (active).
On to `Cc1ccc(C(=O)c2ccccc2)cc1`, for which the molecule was classed as inactive.
Regarding `C=CC(F)(F)C(F)(F)C(F)(F)C(F)(F)F`, the molecule was classed as inactive.
Still for that read-out and setting: the same measure for `CCCCCCCC(OC)OC`: “inactive”.
For the molecule `Cc1ccc(C)c(S(=O)(=O)O)c1`, the result was inactive.
In the case of `Cc1ccccc1C(OCCN(C)C)c1ccccc1` (stereo not given), the AC50 was 48.6 µM (active) and the result was inactive.
Regarding `O=C(O)CCC(F)(F)C(F)(F)C(F)(F)C(F)(F)C(F)(F)C(F)(F)F`, the molecule was classed as inactive.
As to `O=S(=O)(c1ccc(OCc2ccccc2)cc1)c1ccccc1O`, the AC50 is 22.7 µM (active).
For the molecule `COC(=O)CC(C(C)=O)C(=O)OC` (stereo not given), the outcome was inactive.
On the same count and under the same terms, the entry for `FC(F)(F)N1C(F)(F)C(F)(F)OC(F)(F)C1(F)F` is “inactive”.
Same read-out and setting: the same measure for `C=COC(=O)C(C)(C)CCCCCC`: “inactive”.
Consider `Oc1c(Cl)cc(Cl)cc1Sc1cc(Cl)cc(Cl)c1O`, for which the outcome was inactive.
As for `Nc1cc(Cl)c(-c2cc(Cl)c(N)cc2Cl)cc1Cl`, the concentration at half-maximal activity (AC50) was 6.9 µM (active).
`Oc1ccc(Cc2ccccc2O)cc1`: the call was inactive.
Still for that read-out and setting: the entry for `NC(C(F)(F)F)C(F)(F)F` is “inactive”.
On the same count and under the same terms, the same measure for `COc1ccc(C#N)cc1`: “inactive”; for `C=CCOCC(CO)(CO)CO`: “inactive”.
On the same count and under the same terms, the entry for `CCCCCCCCCCCC[N+](C)(C)CCCCCCCCCCCC` is “inactive”; for `C=CC(=C)CC/C=C(\C)CCC=C(C)C` it is “inactive”; for `CC[N+](CC)(CC)Cc1ccccc1` it is “inactive”.
With `O=C(c1ccccc1)c1ccccc1`, the molecule was called inactive.
